Data: PubChem BioAssay AID624331 (National Center for Advancing Translational Sciences (NCATS), 2012)
Results filed as inconclusive are left out. Activity calls are given as the source filed them. Calls come from the whole dose curve; as a rule, active = well fitted activation curve with a large enough effect; inconclusive = small, poorly fitted or top-dose-only effect; inactive = no such curve, though single readings can be large or run the other way.

Assay: qHTS assay for re-activators of p53 using a Luc reporter: Hit Validation with no p53 Expressed; note: 0% is about no effect
Details: p53-null cells, luciferase reporter counter-screen; series mostly up to 46.1 µM; activity change, positive = activation: at the top concentration
Source text: The p53 tumor suppressor plays a key role in suppression of tumorigenesis and in human carcinogenesis. It is frequently found inactivated in human cancers, mainly by point mutation. These point mutations are found in a wide variety of human cancers and a majority of them affect the DNA binding domain of the protein. The point mutations either alter native p53 conformation or abolish DNA contact. Additionally, cancer cells with p53 mutations are more resistant to chemo-radiation therapies.
This counter screen was run against the hits identified from the primary screen. It uses a cell line that was not transfected with p53. Compounds that show activity in this counter screen show unspecific activation of the assay system and are excluded from further consideration.
NIH Chemical Genomics Center [NCGC]
NIH Molecular Libraries Probe Production Centers Network [MLPCN]
Assay Provider (PI): Yi Sung, University of Michigan at Ann Arbor
5ul of 1000 cells per well are dispensed in all wells except column 4, into white solid-bottom TC-treated Kalypsys plates. The cells are kept in Opti-MEM and supplemented with 10% FBS and dispensed using a Multidrop (Thermo). Then using the Kalypsys pin-tool, 23nl of compounds are pinned. The compounds are starting concentration at 10mM, with 1:5 dilution, 4 points, and the control compound nocodazole is pinned in column 1 at 25mM, 1:3 dilution, in duplicate, 25mM nocodazole is pinned in column 2. Please note, all concentrations are working concentrations. 5ul of 1pM purified luciferase enzyme is dispensed using the Kalypsys dispenser in column 4. Plates are incubated for 24 hrs at 37 deg C, 5% CO2, and 95% humidity. Then 4ul of the detection reagent Amplite (ABD Bioquest) is added using the Kalypsys dispenser. Plates are incubated for 10 min at ambient room temperature and are then read on the ViewLux (Perkin Elmer) using a clear filter for a luminescent read-out.

SMILES	activity change, positive = activation
Nc1c(C(=O)NCc2ccco2)c2nc3ccccc3nc2n1Cc1ccc(F)cc1	-16.3% (inactive)
N#Cc1cc2c(nc1SCC(=O)Nc1ccc(Cl)cc1)C1CCN2CC1	-5.62% (inactive)
O=C(N/N=C/c1c(O)n(C2CC2)c(=S)[nH]c1=O)c1ccccc1	38.9% (inactive)
CCCCCCOc1ccc(CN2CCN(C)CC2)cc1	83.8% (inactive)
C=C(C)C(Cc1c(OC)ccc(C(=O)/C=C/c2ccc(O)cc2)c1O)OO (configuration not stated)	12.7% (inactive)
COC(=O)C1=C(c2cccc(C#N)c2)C[C@@H]2CC[C@H]1N2C(=O)NC1CC1	-26.1% (inactive)
CC1CCCCC1NC1CCN(C)CC1 (configuration not stated)	8.27% (inactive)
N#Cc1cc2c(nc1SCC(=O)Nc1cc(Cl)ccc1Cl)C1CCN2CC1	-10.3% (inactive)
N=C1c2ccccc2CN1CC(=O)c1ccccc1	60.3% (inactive)
COc1ccc(CN2CCNCC2)cc1	-27.3% (inactive)
Cc1cc(N2C(=O)C3CCCN3C2c2sccc2C)no1 (configuration not stated)	-7.66% (inactive)
COc1ccc(NC(=O)C2C3CCC(O3)C2C(=O)O)c(OC)c1 (configuration not stated)	13.5% (inactive)
O=C(c1cc2c(s1)CCCC2)N1CCC2(CC1)OCCO2	-22.7% (inactive)
CN(C)P(=O)(C(Cl)=C(N1CCCCC1)N1CCCCC1)N(C)C	56.7% (inactive)
COC(=O)C1=C(c2ccc(F)cc2OCc2ccccc2)C[C@@H]2CC[C@H]1N2C(=O)NCCOc1ccc(OC)cc1	-31% (inactive)
O=C(N/N=C/c1c(O)n(Cc2ccccc2)c(=O)[nH]c1=O)c1ccccc1	-23.5% (inactive)
Nc1ccccc1N=Cc1c(O)n(CCC2=CCCCC2)c(=O)[nH]c1=O	-35.9% (inactive)
